Measurements from PubChem BioAssay (NCI).
The panel holds about 79,000 compounds, 15% with a hit somewhere; the sample as a whole holds those more often. No stated cut-off is given here; in the data, active means growth inhibition above about 70%; inactive means the rest.

Legend:
[1] = NCI Yeast Anticancer Drug Screen. Data for the rad50 strain (AID 155);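 further: 0% = growth of vehicle-only cultures of the same strain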; conditions: S. cerevisiae rad50 strain growth inhibition; at 50.0 µM; stronger effect = higher value
Method in brief: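 Readout: growth inhibition relative to vehicle-treated cultures. Compound exposure was carried out in a genetically defined yeast strain deficient in DNA damage repair.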

[2] = NCI Yeast Anticancer Drug Screen. Data for the mec2-1 strain (AID 157); conditions: S. cerevisiae mec2-1 strain, at 50.0 µM, stronger effect = higher value
Method in brief: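 Compounds were applied to mec2-1 yeast cells. Their growth was then compared with that of vehicle-treated cultures to give growth inhibition.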

[3] = NCI Yeast Anticancer Drug Screen. Data for the sgs1 mgt1 strain (AID 161);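 further: 0% = growth of cultures given vehicle only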; conditions: S. cerevisiae sgs1 mgt1 strain, at 50.0 µM, stronger effect = higher value
Method in brief: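 Growth of a repair-deficient yeast mutant was monitored after compound treatment and expressed as inhibition relative to vehicle-treated cultures.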

[4] = NCI Yeast Anticancer Drug Screen. Data for the cln2 rad14 strain (AID 165);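 further: 0% = growth equal to vehicle treated cultures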; conditions: S. cerevisiae cln2 rad14 strain, at 50.0 µM, stronger effect = higher value
Method in brief: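 Strain: cln2 rad14 yeast, altered in cell cycle control and DNA damage repair. Read-out: growth inhibition vs vehicle.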

[5] = NCI Yeast Anticancer Drug Screen. Data for the bub3 strain (AID 167); conditions: S. cerevisiae bub3 mutant strain, at 50.0 µM, stronger effect = higher value
Method in brief: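 Readout: yeast growth inhibition, expressed relative to vehicle-only wells. The test organism is a mutant strain from a panel with lesions in DNA repair or checkpoint genes.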

[6] = NCI Yeast Anticancer Drug Screen. Data for the mlh1 rad18 strain (AID 175); conditions: S. cerevisiae mlh1 rad18 strain growth inhibition; at 50.0 µM; stronger effect = higher value
Method in brief: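 A repair-deficient yeast strain is exposed to test compound, and growth is scored relative to vehicle-treated controls.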

Measured: growth inhibition

CC1(CBr)COC(c2ccccc2)(c2ccccc2)OC1
inactive: [1] 18.1% | [2] -2.4% | [3] 20.6% | [4] -31.4% | [5] -22.2% | [6] 28.5%

CC1=CCCC(C)(C)C1/C=C\C(C)=N\Nc1ccc([N+](=O)[O-])cc1[N+](=O)[O-] (stereo unspecified)
inactive: [1] 0.55% | [2] -3.3% | [3] -12.3% | [4] -33.9% | [5] -0.15% | [6] 6.3%

COC(=O)N/N=C(\C)CC(=O)Nc1ccc(Cl)cc1
inactive: [1] -22.9% | [2] -32.6% | [3] -28.2% | [4] -5.95% | [5] -27.2% | [6] -43.7%

COc1cc(OC)c(C(C)=O)c(C(C)=O)c1
inactive: [1] -15.8% | [2] -13.6% | [3] -13.6% | [4] -5.3% | [5] -10.6% | [6] -2.55%

NS(=O)(=O)c1cccc(C(F)(F)F)c1
inactive: [1] -7.95% | [2] -37.9% | [3] -13.6% | [4] -21.7% | [5] -16.4% | [6] -7.2%

Cc1cc2c(c([N+](=O)[O-])c1C)C(=O)C(Br)=C(Br)C2=O
inactive: [1] 15.7% | [2] 10.4% | [3] 21.5% | [4] 34.7% | [5] 5.9% | [6] 36.2%

CCOC(=O)CCCCCCCCCCCCC1C=CCC1 (stereo unspecified)
inactive: [1] -19.1% | [2] -41.4% | [3] -3.45% | [4] -28.6% | [5] -49.1% | [6] -21.3%

NC(=S)NNC(=O)c1ccccc1
inactive: [1] -16.7% | [2] -10.6% | [3] -2.25% | [4] 9.65% | [5] 6.75% | [6] -2.55%

NC(CS(=O)Cc1ccccc1)C(=O)O (stereo unspecified)
inactive: [1] 0.8% | [2] -1.1% | [3] -0.3% | [4] -29.6% | [5] -2.8% | [6] -6.85%

CC1=CC(C)(C)SC(=S)N1
inactive: [1] 24.9% | [2] 5.3% | [3] 19.8% | [4] -60.6% | [5] -3.35% | [6] 29.3%

Oc1ccccc1/C=N/c1nc(-c2ccccc2)cs1.[Co].[O-]c1ccccc1/C=N/c1nc(-c2ccccc2)cs1
inactive: [1] 19.2% | [2] 5.9% | [3] 9.8% | [4] 22.4% | [5] 5.35% | [6] 21.2%

CC1N=C(SCC(=O)c2ccc(Cl)cc2)N2C(C)N=C(SCC(=O)c3ccc(Cl)cc3)N12 (stereo unspecified)
inactive: [1] -0.65% | [2] -17.1% | [3] -20.6% | [4] 0.5% | [5] -6.85% | [6] 10.2%

Cc1ccc(C2(c3ccc(C)cc3)OCC(C)(CBr)CO2)cc1
inactive: [1] -30% | [2] -1.4% | [3] -20.4% | [4] -8.5% | [5] 1.6% | [6] -14.5%

CCOC(=O)c1c(N)sc2c1C(C(=O)OCC)CCC2 (stereo unspecified)
inactive: [1] -28.3% | [2] -10.7% | [3] 3.95% | [4] -24.1% | [5] 19.4% | [6] -11.7%

O=c1ccc(-c2ccccc2)n[nH]1
inactive: [1] -25.4% | [2] -0.2% | [3] -28.3% | [4] 5% | [5] -25.8% | [6] -23.9%

CC1CN(C(=S)Nc2ccccc2)CCN1c1ccccc1 (stereo unspecified)
inactive: [1] 4.15% | [2] -2.35% | [3] -4.15% | [4] -34.8% | [5] 9.3% | [6] -5.45%

c1cc(CNCCN2CCNCC2)ccn1
inactive: [1] 7.45% | [2] -34.2% | [3] -3.7% | [4] -1.9% | [5] -48.9% | [6] 16.8%

CSc1nc(NC2OCC(O)C(O)C2O)cc(=O)n1C (stereo unspecified)
inactive: [1] 7.25% | [2] -0.45% | [3] 7.4% | [4] -4.9% | [5] -26.9% | [6] -2.95%

C1CSC(SCCCSC2SCCCS2)SC1
inactive: [1] -4.1% | [2] 5.3% | [3] -9.9% | [4] -7.1% | [5] -12.2% | [6] -14.1%

CN(C)S(=O)(=O)c1nc2nc[nH]c(=O)c2[nH]1
inactive: [1] -3.2% | [2] -20.4% | [3] -3.8% | [4] -15.9% | [5] -8.55% | [6] -22.9%

S=C(Cl)Sc1ccc(-c2ccc(SC(=S)Cl)cc2)cc1
inactive: [1] 2.7% | [2] -2.5% | [3] -10.4% | [4] -5.6% | [5] 6.1% | [6] -7.9%
